RORg inh – qHTS for inhibitors of ROR gamma transcriptional activity; Nuclear receptor ROR-gamma (Mus musculus), P51450; Drosophila S2 Gal4-RORgamma UAS-luciferase reporter, 20 h; Potency, µM (highest dose often 53.6 µM), inactives show top-dose activity change, negative = inhibition, actives largely listed as inhibitors; actives 5.4% (n = 310,000); also: potency is read from the fitted curve at half-maximal effect; % is scaled to controls: 0 for no effect and ±100 for the full control effect; nearly all actives have a fitted effect of over 60% in size
Target sequence (P51450 whole entry, looked up, the tested form may be a part): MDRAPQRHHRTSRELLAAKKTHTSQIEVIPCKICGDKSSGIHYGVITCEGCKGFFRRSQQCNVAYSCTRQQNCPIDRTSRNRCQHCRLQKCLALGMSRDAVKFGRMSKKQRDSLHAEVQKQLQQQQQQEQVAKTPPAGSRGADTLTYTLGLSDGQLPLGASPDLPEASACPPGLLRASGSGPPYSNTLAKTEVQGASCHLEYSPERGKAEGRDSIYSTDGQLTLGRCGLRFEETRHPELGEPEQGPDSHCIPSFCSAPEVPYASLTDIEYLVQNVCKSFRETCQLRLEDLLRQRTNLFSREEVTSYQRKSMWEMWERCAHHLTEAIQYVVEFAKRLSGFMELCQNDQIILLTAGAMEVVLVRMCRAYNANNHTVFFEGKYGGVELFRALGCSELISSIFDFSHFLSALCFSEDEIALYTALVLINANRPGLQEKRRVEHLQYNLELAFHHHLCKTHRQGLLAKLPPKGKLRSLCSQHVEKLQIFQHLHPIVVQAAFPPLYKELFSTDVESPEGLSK
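Luciferase reporter read in Schneider cells carrying Gal4-RORγ (mouse) and UAS-Photinus luciferase; cells given compound 1 h before 700 uM copper sulfate induction, then incubated 20 h at ambient temperature.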
SW480 rerep – A quantitative high throughput screen for small molecules that induce DNA re-replication in SW480 colon adenocarcinoma cells; SW480 DNA re-replication, Hoechst DNA content imaging, 48 h; Potency, µM (series often up to 46.1 µM), without a hit: at the highest dose re-replication activation, usual class: activators; actives 1.8% (n = 340,000); AID 624297, 2012; also: potency is read from the fitted curve at half-maximal effect; % of control where 0% means no effect; nearly all actives have a fitted effect of over 55% in size
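Per well, 250 cells were exposed to pinned compound for 48 hr. Nuclear DNA was visualised with Hoechst (40 min, 37 C) and total object intensity recorded by fluorescence scanning.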
IL-1B inflam inh – qHTS for Inhibitors of Inflammasome Signaling: IL-1-beta AlphaLISA Primary Screen; THP-1 LPS/ATP IL-1B secretion, AlphaLISA, 16 h; hits give low values; activity change, % at 57.5 µM; actives 4.7% (n = 360,000); in the data active = activity change below about -50%; inconclusive = mostly about -30% to -49%; also: % is scaled to controls: 0 for no effect and ±100 for the full control effect
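THP-1 cells pretreated 1 hr with compounds (up to 57.5 uM final), then stimulated with LPS (250 ng/mL final) plus ATP (1.25 mM final); secreted IL-1B measured by AlphaLISA after 16 hr, decreased signal indicating inhibition.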
MCF10A rerep – A quantitative high throughput screen for small molecules that induce DNA re-replication in MCF 10a normal breast cells. MCF 10A DNA re-replication, Hoechst nuclear intensity, 48 h. Potency, µM (doses to about 46.1 µM), without a hit: top-dose activity, positive = re-replication, hits mostly activators. actives 2.9% (n = 350,000). AID 624296, 2012; also: potency is read from the fitted curve at half-maximal effect; % of control where 0% means no effect; nearly all actives have a fitted effect of over 50% in size
Gal4-VP16 FLuc – VP16 counterscreen qHTS for inhibitors of ROR gamma transcriptional activity | Drosophila S2 Gal4-VP16 UAS-luciferase, luminescence, 20 h | Potency, µM (top dose mostly 53.6 µM), without a hit: at the top dose activity, negative = inhibition, hits mostly inhibitors | actives 3.5% (n = 310,000) | AID 2546, 2010;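 also: Gal4-VP16 expression switched on by copper sulfate through the metallothionein promoter; potency is read from the fitted curve at half-maximal effect; % is scaled to controls: 0 for no effect and ±100 for the full control effect; nearly all actives have a fitted effect of over 50% in size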
Numbers without * were called inactive; ? = inconclusive; . = not tested or not shown; ! = not active in a repeat; [ ] = another dose, or the depositor's remark. In the library only some 11% were active in any assay of this set; here they are far more common. Unless noted, calls follow the shape of the dose curve; as a rule, active = well fitted curve in the direction sought with a large enough effect; inconclusive = small, poorly fitted or top-dose-only effect, or another doubt; inactive = no such curve, though single readings can be large; an effect the other way counts as inactive or inconclusive.

SMILES	RORg inh	SW480 rerep	IL-1B inflam inh	MCF10A rerep	Gal4-VP16 FLuc
O=C(C#Cc1ccccc1)Nc1ccccc1F	?	?	-93.3*	?	?
Cc1ccc(NC(=S)N/C(=N/S(=O)(=O)c2ccccc2)c2ccccc2)cc1	?	?	-1.2	0.3%	12.6µM*
CCN1CCN(CCNC(=O)c2ccc(/C=C3/Sc4ccccc4N(Cc4ccccc4C)C3=O)cc2)CC1	?	7.31µM*	22.5	18.4µM*	17.8µM*
Cc1cccc(NC(=O)Nc2nnc([C@H]3C[C@H](O)[C@@H](CO)O3)s2)c1	.	.	-5.1	.	.
OCC1(Cc2cccc(F)c2)CCN(Cc2ccc3cccc(F)c3n2)CC1	14.0%	1.4%	-71.6*	-2.7%	-5.2%
C/C=C/C1=CC(=O)C[C@H](c2ccc3c(c2)OCO3)C1	.	-7.7%	-61.0*	?	.
C#CCN(C[C@@H]1[C@@H](OC(=O)NC2CCCC2)[C@@H](OC(=O)NC2CCCC2)Cn2c(=O)ccc(=O)n21)S(=O)(=O)c1ccc(C)cc1	.	.	-0.4	.	.
CS(=O)(=O)c1ccccc1-c1nnc(NC(=O)c2ccco2)o1	.	-4.9%	-2.2	-0.9%	.
O=C(Nc1ccc2oc(=O)ccc2c1)c1ccc(-c2cccc([N+](=O)[O-])c2)o1	33.5%	20.6µM*	6.0	?	-0.6%
COc1ccc(-c2cc(C(=O)Nc3c(C)nn(Cc4ccccc4)c3C)no2)cc1	-23.2%	3.8%	-0.5	?	-3.7%
COc1cc2c(cc1OC)C(=S)NC(C)(C)C2	20µM*	?	-9.1	0.0%	?
Fc1ccc(-[n+]2nc(Nc3ccccc3)sc2-c2cccc(Cl)c2Cl)cc1	8.91µM*	-1.9%	-3.9	-4.6%	?
COc1ccc(S(=O)(=O)NC(=O)C2(C)CCN2C(=O)c2c(C)noc2C)cc1 (configuration not stated)	.	.	-17.6	.	.
O=C(CSc1nc2ccccc2s1)NNC(=S)Nc1ccc(Cl)cc1	5.01µM*	0.8%	25.0	-0.7%	8.91µM*
CC(C)N1CCC1(C)C(=O)Nc1ccccc1OC(F)F (configuration not stated)	.	.	34.5	.	.
CN(C)c1ccc(Cc2ccc(N(C)C)cc2)cc1	-0.1%	11.7%	-4.7	-2.6%	17.6%
COc1cccc(C(=O)NCCSc2c(C)[nH]c3ccccc23)c1OC	39.2%	1.4%	-22.2	?	-4.1%
COCCCC/C(=N\OCCN)c1ccc(C(F)(F)F)cc1	5.6%	7.9%	-50.6*!	-12.3%	-13.3%
CN(CCc1ccccc1)C(C(=O)c1ccc2c(c1)OCO2)c1nnnn1-c1ccccc1NC(=O)OC(C)(C)C (configuration not stated)	.	.	21.1	.	.
O=C(Nc1c(-c2ccc3c(c2)OCO3)[nH][nH]c1=O)c1ccc2c(c1)OCO2	.	.	4.9	.	.
C=CCN1C(=O)C(CC(=O)O)S/C1=N/N=C/c1ccc(N(CC)CC)cc1 (configuration not stated)	.	-9.3%	-4.5	-4.8%	.
Cc1ccc(Nc2nc(N)nc(CSc3nncn3C)n2)cc1	-84.4%	-1.9%	13.8	-8.5%	11.2µM*
CC(C)(C)c1ccc(OCCNC(=S)NC(=O)c2cccnc2)cc1	12.6µM*	-0.6%	10.6	27.2%	?
C=CCOc1ccc(/C=C/C(=O)N2CCCN(S(=O)(=O)c3c(C)noc3C)CC2)cc1	.	0.3%	-21.1	?	.
CC(C)(C)C(=O)N(Cc1nc2ccccc2c(=O)[nH]1)Cc1cccs1	?	0.4%	5.7	-6.1%	-5.9%
SMILES	RORg inh	SW480 rerep	IL-1B inflam inh	MCF10A rerep	Gal4-VP16 FLuc
Fc1cccc(Cc2c(-c3cccc(Cl)c3)nc3c(Cl)cc(C(F)(F)F)cn23)c1	.	.	15.6	.	.
O=C(CCCN1C(=O)/C(=C/c2ccccc2Cl)SC1=S)NCCCN1CCOCC1	5.01µM*	?	-104.4*	?	12.6µM*
FC(F)(F)c1ccc(-c2cccc3c2C2CC3CCN2Cc2ccc3c(c2)OCO3)cc1 (configuration not stated)	.	.	8.5	.	.
Cc1cc(C)c(C)c(S(=O)(=O)N2CCN(C(=O)C3CCC3)CC2)c1C	.	-27.4%	-2.3	-4.7%	.
N#Cc1ccc(C(=O)N2CCCCC2c2cc(C(=O)Nc3ccc4c(c3)OCO4)no2)cc1 (configuration not stated)	.	.	-16.5	.	.
COc1ccc(C(=O)c2cc([N+](=O)[O-])ccc2N2CCCC2)cc1	2.4%	18.4µM*	11.9	1.46µM*	-2.9%
CC(C)C[C@H](NC(=O)c1nc[nH]c1C(=O)NCc1ccc(CNC(=O)OC(C)(C)C)cc1)C(=O)OC(C)(C)C	12.6µM*	-16.7%[9.22 µM]	-23.8	-3.8%	?
COc1ccccc1/C=C1/SC(=S)N(C(C)C(=O)NC2C=CS(=O)(=O)C2)C1=O (configuration not stated)	6.9%	-7.1%	?	-4.3%	-0.9%
CC(C)(O)[C@@H]1CCC[N+]2(C)CCCC[C@H]12 (some centres not stated)	7.9%	.	.	.	1.9%
COc1cccc(C(=O)C2CCCN(Cc3cccn3-c3ccccn3)C2)c1 (configuration not stated)	-1.4%	5.4%	?	-1.9%	-9.3%
NC(=O)c1ccccc1NC(=S)NC(=O)c1ccc(Br)o1	-28.2%	-7.3%	0.2	2.0%	17.2%
O=C(c1ccc(SCc2ccco2)c([N+](=O)[O-])c1)N1CCOCC1	?	-14.4%	-5.2	-0.3%	-4.5%[10 µM]
CCCn1c(N2CCN(CC(=O)c3c(C)n(C)c4ccccc34)CC2)nc2c1c(=O)[nH]c(=O)n2C	-11.8%	19.8%	-68.9*	0.7%	-0.9%
CCn1cc(CN2CCCC(C(=O)Nc3cccc(-c4cc5ccccc5[nH]4)c3)C2)cn1 (configuration not stated)	-0.3%	?	-81.0*	?	3.0%
COc1ccc2o/c(=N\O)c(C(=O)Nc3ccccc3OC)cc2c1	2.82µM*	-1.2%[9.22 µM]	-13.5	-2.9%	?
Cc1ccc(C(=O)NC(=S)NNC(=O)c2cccc([N+](=O)[O-])c2)cc1	4.47µM*	1.6%	34.3	-3.5%	7.08µM*
Cc1sc2ncnc(NCc3cccs3)c2c1C	-13.1%	-1.2%	?	8.8%	10µM*
COC(=O)Nc1ccc(S(=O)(=O)N2CCCCC2)cc1	14.9%	-3.3%	25.2	6.9%	1.9%
Cc1nn(Cc2ccccc2Cl)c(C)c1C(=O)NC1=NCCS1	10µM*	1.1%	10.0	9.4%	-1.4%
Cc1ccccc1Nc1c(-c2ccc(N3CCOCC3)cc2)nc2ncccn12	23.3%	-1.9%	-29.0	2.1%	4.1%[10 µM]
O=C(Nc1ccc(Cl)cc1)c1ccc(CN2CCc3ccccc3C2)cc1	?	?	-10.1	?	?
Cc1cc(C)n(-c2nc3ccccc3c(=O)n2OCc2ccc(Cl)cc2)n1	10µM*	10.1%	35.9	5.1%	?
COc1ccc2c(c1)CC/C(=C\c1ccc(OC)c(Cn3nc(C)cc3C)c1)C2=O	?	?	13.1	?	-28.3%
Cc1cccc(-c2nnc(SCCC(=O)N3CCOCC3)o2)c1	?	-6.0%	-2.1	0.8%	7.08µM*
CCOC(=O)[C@]12CCC=C1N(CCC1=CCCCC1)C(=O)[C@H](CC(=O)N1CCOCC1)C2	.	.	24.9	.	.

Screening results deposited in PubChem by National Center for Advancing Translational Sciences (NCATS).
